Drawing on PubChem BioAssay (NCATS), this text covers Potency for 22 compounds.

Records with an inconclusive call do not appear. A call without a number means that no potency is given here. Activity calls are given as the source filed them. Calls come from the whole dose curve; as a rule, active = well fitted inhibition curve with a large enough effect; inconclusive = small, poorly fitted or top-dose-only effect; inactive = flat fitted curve, though single readings scatter.
Potency is the fitted concentration of half-maximal effect.

The subject of the assay is CP203. The assay can be described thus: qHTS profiling for inhibitors of Plasmodium falciparum proliferation (AID 504749). Note: nearly all actives have a fitted effect of over 60% in size. The note with it: P. falciparum in erythrocytes, SYBR Green DNA, 72 h; series mostly up to 28.7 µM. An outline of the steps:
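Parasite proliferation within erythrocytes, 72 h exposure. Endpoint: SYBR Green I fluorescence after overnight lysis at room temperature. Controls: 0.29 uM artemisinin, DMSO.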
In general terms: qHTS replaces the single test concentration by a dilution series.
Take `Cc1ccc(C(C)(C)c2ccc(C)cc2)cc1`: the Potency result is “inactive”.
With `N[C@H](CC(=O)O)C(=O)O` the entry was “inactive”; with `O=C(O)COc1ccc(CCNS(=O)(=O)c2ccccc2)s1`, “inactive”; with `O=S(=O)(O)CCCS(=O)(=O)O`, “inactive”.
With `COC(=O)c1ccccc1O` the entry was “inactive”; with `CC1(O)CCC(C(C)(C)O)CC1` (configuration not stated), “inactive”; with `COc1ccc(/C=C/C(=O)O)cc1`, “inactive”.
For the compound `CC(=O)Nc1c(I)c(C(=O)O)c(I)c(N(C)C(C)=O)c1I`, the Potency result is “inactive”.
Regarding `Nc1ncnc2c1ncn2[C@H]1CC[C@@H](CO)O1`, the Potency entry was “inactive”.
With `COC(=O)C(CN)c1c[nH]c2ccc(OC)cc12` (configuration not stated), the Potency entry is “inactive”.
With `CC/C(=C(/CC)c1ccc(OP(=O)(O)O)cc1)c1ccc(OP(=O)(O)O)cc1` the entry was “inactive”.
As for `CN1c2c(nc(N)[nH]c2=O)NCC1CNc1ccc(C(=O)NC(CCC(=O)O)C(=O)O)cc1` (configuration not stated), the Potency entry is “inactive”.
Turning to `CC(C)(CO)[C@@H](O)C(=O)NCCC(=O)NCCSSCCNC(=O)CCNC(=O)[C@H](O)C(C)(C)CO`, the Potency entry is “inactive”.
For `CCCC(=O)O`, the Potency result is “inactive”.
As for `CCSc1ccc2c(c1)N(CCCN1CCN(C)CC1)c1ccccc1S2`, the Potency result was “inactive”.
On to `CC1=CC(=C(c2ccc(N)cc2)c2ccc(N)cc2)C=CC1=N`, for which the Potency was 4.26 µM (active).
Take `CC1=CC(=O)NS(=O)(=O)O1`: the Potency entry was “inactive”.
Next, `CC1CCCCN1CCCOC(=O)c1ccccc1` (configuration not stated): “inactive”; `COC(=O)CC[C@H](N)C(=O)O`: “inactive”.
As to `C[C@H](CCC(=O)O)[C@H]1CC[C@H]2[C@@H]3CC[C@@H]4C[C@H](O)CC[C@]4(C)[C@H]3C[C@H](O)[C@]12C`, the Potency entry was “inactive”.
Consider `CO`, for which the Potency entry is “inactive”.
On to `C=CCN1CCCC1CNC(=O)c1cc(S(N)(=O)=O)cc(OC)c1OC` (configuration not stated), for which the Potency result is “inactive”.
